# PubChem BioAssay (NCATS)
# Calls of active or inactive are those of the source. The call rests on the fitted dose curve; in most records, active means well fitted activation curve with a large enough effect; inconclusive means small, poorly fitted or top-dose-only effect; inactive means flat fitted curve, though single readings scatter.
# Assay: Cellular Toxicity (caspase-3) HepG2 (AID 654);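 further: cells exposed to compound for 16 hours before reading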
# Conditions: HepG2 caspase-3 activation, luminescence, 0% = DMSO only, 100% = tamoxifen; series mostly up to 92.2 µM
# Excerpt: NIH Chemical Genomics Center [NCGC]
# NIH Molecular Libraries Screening Centers Network [MLSCN]
# National Institutes of Environmental Health Sciences [NIEHS]
# National Toxicology Program [NTP]
# We have developed a 1536-well cell-based assay for quantitative high throughput screening (qHTS) against a number of cell lines to determine in vitro caspase 3/7 of small molecules. This particular assay uses the HepG2 cell line which is derived from human hepatocellular carcinoma.
# NCGC Assay Protocol Summary:
# The Caspase-Glo 3/7 assay (Promega) is a homogeneous method to measure caspase-3 and caspase-7 activities in cultured cells. The quantitation of caspase 3/7 activity is based on the cleavage of a peptide-aminoluciferin substrate. After caspase cleaves the substrate the free aminoluciferin is liberated and serves as the substrate of luciferase, which generates the light. The luminescent signal is proportional to amount of caspase 3/7 activity present.
# Using the Caspase-Glo 3/7 assay, the amount of caspase 3/7 activity was measured in the HepG2 cell line with complete culture medium following compound treatment for 16 hours. The assay was performed in opaque white 1536-well plates. In the screen, tamoxifen and doxorubicin were used as positive controls. Library compounds were measured for their ability to cause the activation of caspase 3/7 in the cell line, as reflected by an increase in luminescence signal, in a concentration-dependent manner. Data were normalized to the controls for basal activity (DMSO only) and 100% stimulation (100 uM tamoxifen). AC50 values were determined from concentration-response data modeled with the standard Hill equation.
# qHTS protocol for caspase 3/7 assay in HepG2 cells
# [Step] [Parameter] [Value] [Description]
# 1. Reagent; 5 uL; 1500 HepG2 cells/well
# 2. Time; 5 hr; 37 °C incubation
# 4. Controls; 23 nL; Tamoxifen 0.23 uM to 100 uM & Doxorubicin 7.0 pM to 100 uM
# 5. Time; 16 hr; 37 °C incubation
# 6. Reagent; 5 uL; Caspase-Glo 3/7 reagent
# 7. Time; 20 min; Room Temperature
# 8. Detection; Luminescence; Viewlux plate reader
# Keywords: caspase 3/7, apoptosis, HepG2 cell line, luminescence, NTPHTS, NTPHTS_NCGC, NIEHS, EPA, DSSTox, MLSMR, MLSCN, NIH Roadmap, qHTS, NCGC
row,SMILES,outcome
1,CC1=C(/C=C/C(C)=C/C=C/C(C)=C/CO)C(C)(C)CCC1,inactive
2,CCCCCCCC/C=C\CCCCCCCC(=O)O,inactive
3,Cc1ccccc1,inactive
4,CCCCCCCC(=O)O,inactive
5,Nc1ccn([C@H]2CS[C@@H](CO)O2)c(=O)n1,inactive
6,CC(C)=O,inactive
7,O=S(=O)(O)O,inactive
8,CC1=C2[C@@H]([C@H](C)CC[C@H]2/C=C(\C)C(=O)O)[C@H](O)C1,inactive
9,IC(I)I,inactive
10,CCOc1ccc2c(c1)C(C)=CC(C)(C)N2,inactive
11,CCOC(C)=O,inactive
12,O=C(O)CCC(=O)C(=O)O,inactive
13,CCCCC/C=C\C/C=C\CCCCCCCC(=O)O,inactive
14,CC(O)CO (centres undefined),inactive
